In article PMC7862700, “An all-to-all approach to the identification of sequence-specific readers for epigenetic DNA modifications on cytosine” one finds binding signal data, which are given here for one sequence.

Common to all, as to experiment: DAPPL (digital affinity profiling via proximity ligation, sequencing); 10 mM Tris-HCl pH 7.5, 50 mM NaCl, 1 mM DTT, 4% glycerol, room temperature, 30 min; GST-TFs on glutathione beads, 16-mer random dsDNA library, 0.1% formaldehyde crosslink after washing; high values mean tight binding
For one assay, the target named is T1, FLI1 (Homo sapiens, UniProt Q01543 1-452).
T1 sequence: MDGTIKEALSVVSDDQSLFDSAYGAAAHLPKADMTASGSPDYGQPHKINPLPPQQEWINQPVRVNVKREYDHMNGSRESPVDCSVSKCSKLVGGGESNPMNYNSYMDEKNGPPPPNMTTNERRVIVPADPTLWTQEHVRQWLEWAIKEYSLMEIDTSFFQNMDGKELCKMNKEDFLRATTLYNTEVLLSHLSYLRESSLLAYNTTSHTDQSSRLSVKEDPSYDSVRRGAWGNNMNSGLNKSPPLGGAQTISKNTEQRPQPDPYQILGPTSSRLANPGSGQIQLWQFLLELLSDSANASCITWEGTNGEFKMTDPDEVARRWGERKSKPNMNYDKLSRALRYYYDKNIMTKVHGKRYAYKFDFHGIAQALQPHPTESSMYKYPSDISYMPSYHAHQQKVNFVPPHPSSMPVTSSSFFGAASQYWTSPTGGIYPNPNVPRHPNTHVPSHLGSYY
The settings on record: protein: recombinant; tags: N-terminal GST; dsDNA, one strand shown. A digest of the protocol: (§1)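 Sequencing on an Illumina NextSeq500 followed washing, crosslinking with 0.1% formaldehyde, proximity ligation (BsaI/T4 ligase, 1 h, 37 °C) and PCR amplification of pools that had been incubated for 30 min at room temperature with 200 nmole of a random double-stranded 16-mer DNA library in Tris/NaCl/DTT/glycerol buffer. Each pool held DNA-barcoded human transcription factors, expressed in yeast as GST fusions and captured on glutathione beads, plus a tag-only sample. Binding signal is a hexamer's read frequency for a factor divided by its frequency in the tag-only sample.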

For the next assay, the target named is T2, ELK1 (Homo sapiens, UniProt P19419 1-428).
T2 sequence: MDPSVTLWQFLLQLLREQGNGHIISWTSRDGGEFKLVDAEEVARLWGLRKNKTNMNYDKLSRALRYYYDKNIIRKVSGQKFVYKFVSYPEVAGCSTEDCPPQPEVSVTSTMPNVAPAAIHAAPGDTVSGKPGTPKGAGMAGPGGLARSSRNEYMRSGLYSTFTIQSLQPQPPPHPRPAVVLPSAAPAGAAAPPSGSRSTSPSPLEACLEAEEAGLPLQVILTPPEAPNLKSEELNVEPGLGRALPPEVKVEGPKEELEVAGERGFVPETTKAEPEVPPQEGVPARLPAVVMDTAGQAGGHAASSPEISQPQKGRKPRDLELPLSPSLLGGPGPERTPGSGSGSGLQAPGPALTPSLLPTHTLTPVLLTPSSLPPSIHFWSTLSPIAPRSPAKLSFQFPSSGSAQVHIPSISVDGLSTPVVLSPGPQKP
Particulars: protein: recombinant; tags: N-terminal GST; dsDNA, one strand shown. The gist of the method:
as §1

The next assay concerns the target T3, GABPA (Homo sapiens, UniProt Q06546 1-454).
T3 sequence: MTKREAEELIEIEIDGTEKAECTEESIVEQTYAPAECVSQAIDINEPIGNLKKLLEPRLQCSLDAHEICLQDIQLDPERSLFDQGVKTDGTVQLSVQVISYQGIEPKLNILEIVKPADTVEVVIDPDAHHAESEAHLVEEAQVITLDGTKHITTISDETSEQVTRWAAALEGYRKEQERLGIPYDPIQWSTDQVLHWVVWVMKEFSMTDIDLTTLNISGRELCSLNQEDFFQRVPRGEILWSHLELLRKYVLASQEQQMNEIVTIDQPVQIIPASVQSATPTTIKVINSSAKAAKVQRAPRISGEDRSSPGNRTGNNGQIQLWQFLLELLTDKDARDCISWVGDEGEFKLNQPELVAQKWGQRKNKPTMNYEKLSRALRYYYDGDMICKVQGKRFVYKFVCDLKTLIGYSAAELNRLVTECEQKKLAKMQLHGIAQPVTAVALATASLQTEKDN
Particulars: protein: recombinant; tags: N-terminal GST; dsDNA, one strand shown. A digest of the protocol:
as §1

Another assay addresses T4, ERG (Homo sapiens, UniProt P11308 1-479).
T4 sequence: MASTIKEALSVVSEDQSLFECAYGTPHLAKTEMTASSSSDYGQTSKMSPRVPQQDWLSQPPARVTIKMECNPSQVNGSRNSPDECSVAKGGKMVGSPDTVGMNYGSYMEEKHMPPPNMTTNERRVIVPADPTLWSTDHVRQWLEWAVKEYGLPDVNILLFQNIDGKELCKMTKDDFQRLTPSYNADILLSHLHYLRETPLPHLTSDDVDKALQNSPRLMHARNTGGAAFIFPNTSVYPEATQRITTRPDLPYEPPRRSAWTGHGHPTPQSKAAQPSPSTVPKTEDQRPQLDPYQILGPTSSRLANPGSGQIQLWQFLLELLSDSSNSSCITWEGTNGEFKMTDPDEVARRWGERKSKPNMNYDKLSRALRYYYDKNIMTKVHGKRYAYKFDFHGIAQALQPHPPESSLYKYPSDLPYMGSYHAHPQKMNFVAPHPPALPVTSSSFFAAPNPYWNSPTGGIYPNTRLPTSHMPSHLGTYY
Particulars: protein: recombinant; tags: N-terminal GST; dsDNA, one strand shown. The gist of the method:
as §1

For the next assay, the target named is ELF1 (Homo sapiens, UniProt P32519 1-619). Particulars: protein: recombinant; tags: N-terminal GST; dsDNA, one strand shown. The gist of the method:
as §1

Another assay deals with T5, EHF (Homo sapiens, UniProt Q9NZC4 1-300).
T5 sequence: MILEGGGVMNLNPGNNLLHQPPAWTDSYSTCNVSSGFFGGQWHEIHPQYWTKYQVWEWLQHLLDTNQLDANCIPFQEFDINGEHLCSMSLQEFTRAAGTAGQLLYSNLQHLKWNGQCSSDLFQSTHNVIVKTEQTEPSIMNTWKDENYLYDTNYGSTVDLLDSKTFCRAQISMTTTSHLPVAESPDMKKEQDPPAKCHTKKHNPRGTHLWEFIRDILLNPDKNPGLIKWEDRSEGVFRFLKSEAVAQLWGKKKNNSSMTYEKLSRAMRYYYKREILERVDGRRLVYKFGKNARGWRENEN
The settings on record: protein: recombinant; tags: N-terminal GST; dsDNA, one strand shown. A digest of the protocol: as §1

The next assay addresses SPI1 (Homo sapiens, UniProt P17947 1-270). The settings on record: protein: recombinant; tags: N-terminal GST; dsDNA, one strand shown. A digest of the protocol:
as §1

For another assay, the target named is SPIB (Homo sapiens, UniProt Q01892 1-262). Particulars: protein: recombinant; tags: N-terminal GST; dsDNA, one strand shown. The gist of the method: as §1
The next assay has as its target T6, ELK3 (Homo sapiens, UniProt P41970 1-407).
T6 sequence: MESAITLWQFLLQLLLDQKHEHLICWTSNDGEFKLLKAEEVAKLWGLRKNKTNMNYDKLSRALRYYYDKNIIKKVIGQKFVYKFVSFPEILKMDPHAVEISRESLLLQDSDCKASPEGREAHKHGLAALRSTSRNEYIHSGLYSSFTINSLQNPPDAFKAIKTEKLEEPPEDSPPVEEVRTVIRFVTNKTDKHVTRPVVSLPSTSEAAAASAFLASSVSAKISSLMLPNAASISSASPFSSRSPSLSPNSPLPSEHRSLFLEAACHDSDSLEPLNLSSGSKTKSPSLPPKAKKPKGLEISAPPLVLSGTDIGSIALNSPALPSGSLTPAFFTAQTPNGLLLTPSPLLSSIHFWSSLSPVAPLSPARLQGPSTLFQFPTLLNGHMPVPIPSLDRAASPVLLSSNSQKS
The settings on record: protein: recombinant; tags: N-terminal GST; dsDNA, one strand shown. A digest of the protocol: as §1

The target of another assay is T7, FEV (Homo sapiens, UniProt Q99581 1-238).
T7 sequence: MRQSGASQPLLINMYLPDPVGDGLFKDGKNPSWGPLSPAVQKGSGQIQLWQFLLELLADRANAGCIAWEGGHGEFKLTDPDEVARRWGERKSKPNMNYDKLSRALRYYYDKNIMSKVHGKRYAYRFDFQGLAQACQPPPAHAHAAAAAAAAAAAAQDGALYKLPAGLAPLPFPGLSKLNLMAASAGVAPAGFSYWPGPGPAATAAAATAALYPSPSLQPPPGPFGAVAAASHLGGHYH
The settings on record: protein: recombinant; tags: N-terminal GST; dsDNA, one strand shown. A digest of the protocol:
as §1

A further assay addresses ETV5 (Homo sapiens, UniProt P41161 1-510). The settings on record: protein: recombinant; tags: N-terminal GST; dsDNA, one strand shown. The gist of the method:
as §1

For the next assay, the target named is HSF1 (Homo sapiens, UniProt Q00613 1-529). Particulars: protein: recombinant; tags: N-terminal GST; chain copies: 3; dsDNA, one strand shown. The gist of the method:
as §1

In another assay the target is T8, SPIC (Homo sapiens, UniProt Q8N5J4 1-248).
T8 sequence: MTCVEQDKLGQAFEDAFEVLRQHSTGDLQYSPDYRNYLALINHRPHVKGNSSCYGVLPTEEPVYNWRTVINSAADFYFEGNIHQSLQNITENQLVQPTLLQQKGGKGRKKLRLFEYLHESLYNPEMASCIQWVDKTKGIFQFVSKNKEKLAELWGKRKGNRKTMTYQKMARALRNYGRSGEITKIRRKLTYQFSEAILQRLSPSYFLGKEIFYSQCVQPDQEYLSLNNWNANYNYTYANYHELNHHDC
Particulars: protein: recombinant; tags: N-terminal GST; dsDNA, one strand shown. A digest of the protocol: as §1

The target in a further assay is ELF4 (Homo sapiens, UniProt Q99607 1-663). Particulars: protein: recombinant; tags: N-terminal GST; dsDNA, one strand shown. The gist of the method: as §1
Another assay has as its target T9, ELK4 (Homo sapiens, UniProt P28324-2 1-405).
T9 sequence: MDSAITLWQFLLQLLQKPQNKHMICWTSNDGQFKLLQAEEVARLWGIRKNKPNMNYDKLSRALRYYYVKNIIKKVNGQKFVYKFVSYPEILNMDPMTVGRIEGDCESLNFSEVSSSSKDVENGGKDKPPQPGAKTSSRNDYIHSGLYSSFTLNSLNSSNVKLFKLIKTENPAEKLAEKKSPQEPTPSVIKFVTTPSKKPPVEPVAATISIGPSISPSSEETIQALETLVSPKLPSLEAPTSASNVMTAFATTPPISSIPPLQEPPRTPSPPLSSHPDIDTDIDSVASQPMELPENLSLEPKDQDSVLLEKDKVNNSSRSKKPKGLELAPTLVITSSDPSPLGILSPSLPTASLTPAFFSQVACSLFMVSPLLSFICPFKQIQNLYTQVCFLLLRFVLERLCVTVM
The settings on record: protein: recombinant; tags: N-terminal GST; dsDNA, one strand shown. A digest of the protocol:
as §1

Another assay concerns the target T10, ETV2 (Homo sapiens, UniProt O00321 1-342).
T10 sequence: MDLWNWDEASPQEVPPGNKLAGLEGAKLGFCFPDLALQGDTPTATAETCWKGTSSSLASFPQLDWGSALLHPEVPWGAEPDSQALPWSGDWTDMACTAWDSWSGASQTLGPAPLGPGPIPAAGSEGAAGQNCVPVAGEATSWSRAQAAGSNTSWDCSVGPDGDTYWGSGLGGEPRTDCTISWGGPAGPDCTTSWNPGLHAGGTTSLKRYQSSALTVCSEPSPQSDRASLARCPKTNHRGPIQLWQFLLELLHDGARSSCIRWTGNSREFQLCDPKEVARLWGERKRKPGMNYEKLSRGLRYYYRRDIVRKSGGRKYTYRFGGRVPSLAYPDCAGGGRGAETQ
The settings on record: protein: recombinant; tags: N-terminal GST; dsDNA, one strand shown. The gist of the method:
as §1

The target in the next assay is CRX (Homo sapiens, UniProt O43186 1-299). Particulars: protein: recombinant; tags: N-terminal GST; dsDNA, one strand shown. A digest of the protocol: as §1
The next assay deals with ETV1 (Homo sapiens, UniProt P50549 1-477). The settings on record: protein: recombinant; tags: N-terminal GST; dsDNA, one strand shown. A digest of the protocol: as §1
Chain of ETV1 (P50549 whole entry): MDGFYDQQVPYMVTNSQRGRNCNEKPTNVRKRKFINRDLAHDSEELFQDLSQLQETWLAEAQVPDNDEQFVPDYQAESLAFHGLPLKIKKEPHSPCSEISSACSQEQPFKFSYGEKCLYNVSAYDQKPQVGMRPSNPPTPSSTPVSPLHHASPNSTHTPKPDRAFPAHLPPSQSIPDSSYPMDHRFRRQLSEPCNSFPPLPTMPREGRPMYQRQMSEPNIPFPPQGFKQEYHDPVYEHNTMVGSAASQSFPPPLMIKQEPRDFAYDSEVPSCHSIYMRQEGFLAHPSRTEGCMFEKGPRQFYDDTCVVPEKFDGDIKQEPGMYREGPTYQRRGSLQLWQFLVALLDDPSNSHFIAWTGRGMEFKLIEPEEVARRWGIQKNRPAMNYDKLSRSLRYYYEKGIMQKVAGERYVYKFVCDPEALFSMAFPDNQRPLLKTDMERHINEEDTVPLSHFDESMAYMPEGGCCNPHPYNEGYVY

Chain of CRX (O43186 whole entry): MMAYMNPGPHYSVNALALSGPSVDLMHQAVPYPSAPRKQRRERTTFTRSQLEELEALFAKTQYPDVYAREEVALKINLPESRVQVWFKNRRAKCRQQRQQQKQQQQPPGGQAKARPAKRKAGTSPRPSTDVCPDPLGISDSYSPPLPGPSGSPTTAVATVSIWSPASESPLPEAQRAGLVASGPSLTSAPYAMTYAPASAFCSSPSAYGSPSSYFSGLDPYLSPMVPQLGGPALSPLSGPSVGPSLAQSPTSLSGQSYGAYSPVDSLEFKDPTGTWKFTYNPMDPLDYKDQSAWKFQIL
Chain of SPIB (Q01892 whole entry): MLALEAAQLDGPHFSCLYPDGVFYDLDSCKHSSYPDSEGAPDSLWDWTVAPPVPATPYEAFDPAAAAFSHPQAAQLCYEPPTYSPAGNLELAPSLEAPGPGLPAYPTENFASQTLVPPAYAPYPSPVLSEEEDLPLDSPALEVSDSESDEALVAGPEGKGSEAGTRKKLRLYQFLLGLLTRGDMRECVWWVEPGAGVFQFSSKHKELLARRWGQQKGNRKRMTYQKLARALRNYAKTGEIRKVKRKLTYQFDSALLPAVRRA
Chain of ETV5 (P41161 whole entry): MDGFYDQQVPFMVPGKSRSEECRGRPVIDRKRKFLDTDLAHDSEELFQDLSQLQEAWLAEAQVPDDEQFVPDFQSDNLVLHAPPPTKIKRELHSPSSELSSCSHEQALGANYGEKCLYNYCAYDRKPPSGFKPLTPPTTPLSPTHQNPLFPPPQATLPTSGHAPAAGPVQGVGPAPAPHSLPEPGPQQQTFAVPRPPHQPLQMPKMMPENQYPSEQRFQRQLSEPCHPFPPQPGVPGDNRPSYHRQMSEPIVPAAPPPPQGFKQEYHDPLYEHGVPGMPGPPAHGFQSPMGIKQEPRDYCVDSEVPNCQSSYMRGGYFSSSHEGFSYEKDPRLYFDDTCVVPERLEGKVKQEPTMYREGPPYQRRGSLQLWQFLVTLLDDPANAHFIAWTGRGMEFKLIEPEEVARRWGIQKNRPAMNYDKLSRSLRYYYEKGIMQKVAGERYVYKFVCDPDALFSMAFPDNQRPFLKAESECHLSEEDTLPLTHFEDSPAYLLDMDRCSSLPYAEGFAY
Chain of HSF1 (Q00613 whole entry): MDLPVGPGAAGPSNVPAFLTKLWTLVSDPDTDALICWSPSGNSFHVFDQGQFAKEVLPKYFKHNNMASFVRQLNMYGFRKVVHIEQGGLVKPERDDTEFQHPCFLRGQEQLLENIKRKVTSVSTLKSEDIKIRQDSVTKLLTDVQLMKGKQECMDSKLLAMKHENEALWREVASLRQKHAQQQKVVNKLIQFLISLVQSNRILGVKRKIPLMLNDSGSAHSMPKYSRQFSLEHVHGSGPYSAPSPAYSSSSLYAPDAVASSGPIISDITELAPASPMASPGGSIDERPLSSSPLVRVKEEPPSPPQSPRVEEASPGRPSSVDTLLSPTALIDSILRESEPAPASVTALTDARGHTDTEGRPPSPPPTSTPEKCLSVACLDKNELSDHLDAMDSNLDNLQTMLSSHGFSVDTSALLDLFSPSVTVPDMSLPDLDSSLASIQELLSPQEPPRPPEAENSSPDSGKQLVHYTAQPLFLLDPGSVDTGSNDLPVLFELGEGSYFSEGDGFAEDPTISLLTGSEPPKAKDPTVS
Chain of ELF1 (P32519 whole entry): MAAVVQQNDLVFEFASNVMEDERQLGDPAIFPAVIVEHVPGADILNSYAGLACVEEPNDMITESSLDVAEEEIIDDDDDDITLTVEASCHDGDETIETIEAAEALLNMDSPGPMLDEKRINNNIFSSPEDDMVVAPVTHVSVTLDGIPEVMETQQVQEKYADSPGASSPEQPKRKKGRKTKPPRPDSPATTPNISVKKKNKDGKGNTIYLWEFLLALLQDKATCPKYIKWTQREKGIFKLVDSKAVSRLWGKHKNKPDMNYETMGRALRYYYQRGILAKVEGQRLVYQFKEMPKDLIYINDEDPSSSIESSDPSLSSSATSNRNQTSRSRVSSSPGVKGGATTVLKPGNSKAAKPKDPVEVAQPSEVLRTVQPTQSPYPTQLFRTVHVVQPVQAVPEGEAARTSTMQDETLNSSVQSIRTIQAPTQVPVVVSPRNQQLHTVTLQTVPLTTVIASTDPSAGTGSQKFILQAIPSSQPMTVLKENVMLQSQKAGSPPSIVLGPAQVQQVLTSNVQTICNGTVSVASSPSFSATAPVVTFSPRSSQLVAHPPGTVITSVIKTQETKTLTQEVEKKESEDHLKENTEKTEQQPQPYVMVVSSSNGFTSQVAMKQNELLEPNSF
Chain of ELF4 (Q99607 whole entry): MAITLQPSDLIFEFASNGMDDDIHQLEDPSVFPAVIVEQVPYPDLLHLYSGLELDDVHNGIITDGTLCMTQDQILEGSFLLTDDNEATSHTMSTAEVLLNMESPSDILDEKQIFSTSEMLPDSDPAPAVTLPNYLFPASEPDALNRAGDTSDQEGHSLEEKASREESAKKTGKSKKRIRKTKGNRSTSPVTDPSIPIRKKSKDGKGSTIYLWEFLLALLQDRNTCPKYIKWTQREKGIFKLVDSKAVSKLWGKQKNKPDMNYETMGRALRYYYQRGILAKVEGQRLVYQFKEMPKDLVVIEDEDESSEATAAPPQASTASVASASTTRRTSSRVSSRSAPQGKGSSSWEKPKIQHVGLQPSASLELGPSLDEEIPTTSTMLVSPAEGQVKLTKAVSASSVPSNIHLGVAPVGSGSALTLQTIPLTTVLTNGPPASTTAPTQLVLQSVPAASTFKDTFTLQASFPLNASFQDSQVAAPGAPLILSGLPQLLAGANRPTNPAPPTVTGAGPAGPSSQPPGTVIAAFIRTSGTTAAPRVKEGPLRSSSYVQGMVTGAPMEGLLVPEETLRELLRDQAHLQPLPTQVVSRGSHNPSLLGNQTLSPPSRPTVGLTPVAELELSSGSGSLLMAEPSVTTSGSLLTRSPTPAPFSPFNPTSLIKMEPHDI

Take ATTCAG: the binding signal was 1.02 fold enrichment (6-mer frequency, TF over GST control) with FLI1; 1.11 fold enrichment (6-mer frequency, TF over GST control) in the assay with ELK1; 1.17 fold enrichment (6-mer frequency, TF over GST control) with GABPA; 1.14 fold enrichment (6-mer frequency, TF over GST control) with ERG; 1.09 fold enrichment (6-mer frequency, TF over GST control) with ELF1; 1.1 fold enrichment (6-mer frequency, TF over GST control) in the assay with EHF. Also, the binding signal with SPI1 is 1.16 fold enrichment (6-mer frequency, TF over GST control); in the assay with SPIB it was 1.02 fold enrichment (6-mer frequency, TF over GST control); in the assay with ELK3 it was 1.16 fold enrichment (6-mer frequency, TF over GST control); with FEV, 1.03 fold enrichment (6-mer frequency, TF over GST control); with ETV5 it was 1.1 fold enrichment (6-mer frequency, TF over GST control); with HSF1, 1.17 fold enrichment (6-mer frequency, TF over GST control). In addition, the binding signal was 1.17 fold enrichment (6-mer frequency, TF over GST control) in the assay with SPIC; 1.13 fold enrichment (6-mer frequency, TF over GST control) with ELF4; 1.08 fold enrichment (6-mer frequency, TF over GST control) with ELK4; 1.02 fold enrichment (6-mer frequency, TF over GST control) with ETV2; 1.07 fold enrichment (6-mer frequency, TF over GST control) with CRX; 1.07 fold enrichment (6-mer frequency, TF over GST control) with ETV1.
